A number with no mark means an inactive call. Records with an inconclusive call do not appear. Entries that show only a call come without a potency. Active and inactive are the calls of the source. The call rests on the fitted dose curve; in most records, active means well fitted curve in the direction sought with a large enough effect; inconclusive means small, poorly fitted or top-dose-only effect, or another doubt; inactive means no such curve, though single readings can be large; an effect the other way counts as inactive or inconclusive.
Assays:
[1] = biological target: Glutathione peroxidase 1 (Homo sapiens) (UniProt P07203); assay: Primary qHTS Assay for Inhibitors of Recombinant Selenoprotein Glutathione Peroxidase 1 (GPX1) (AID 1845191); details: recombinant GPX1, GR-coupled NADPH fluorescence, 15 min; series mostly up to 48.8 µM; further: nearly all actives have a fitted effect of over 65% in size
How it was run: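 GR-coupled readout: NADPH consumption tracked by fluorescence, ex 340/em 450 nm, at t=0 and after 15 min at RT. Final mix 10 nM GPX1, 1 mM GSH, 0.5 mM CHP, 0.5 mM NADPH, 100 nM GR, 0.01% BSA, following 30 min enzyme–compound preincubation.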

[2] = biological target: Phospholipid hydroperoxide glutathione peroxidase GPX4 (Homo sapiens) (UniProt P36969); assay: Primary qHTS Assay for Inhibitors of Recombinant Selenoprotein Glutathione Peroxidase 4 (GPX4) (AID 1845192); details: recombinant GPX4, GR-coupled NADPH fluorescence, 15 min; series mostly up to 50 µM; further: nearly all actives have a fitted effect of over 65% in size
How it was run: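 Steps: GPX4 plus compound, 30 min RT; add GR/GSH/NADPH master mix; start with cumene hydroperoxide; read 340/450 nm fluorescence at 0 and 15 min. Finals were 200 nM GPX4, 1 mM GSH, 0.5 mM CHP, 0.5 mM NADPH, 100 nM GR.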

[3] = biological target: Luciferin 4-monooxygenase (Photinus pyralis) (UniProt P08659); assay: Primary firefly luciferase (FLuc) qHTS assay for identification of artifact compounds. (AID 1845220); details: purified firefly luciferase, luminescence, 5 min; series mostly up to 54.1 µM; further: nearly all actives have a fitted effect of over 60% in size; further: potency means the concentration at half of the fitted maximal effect
How it was run: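 D-luciferin and ATP (10 uM each, final) in Tris acetate buffer pH 7.6 were incubated with compounds for 15 min at room temperature. The reaction was started with 10 nM Photinus pyralis luciferase and luminescence read after 5 min. Percent inhibition was fitted to a 4-parameter Hill equation.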

[4] = Primary fluorescence-based thiol-reactive (MSTI) qHTS assay for identification of artifact compounds. (AID 1845221); details: MSTI thiol-reactivity probe, 1 h; series mostly up to 53.8 µM; further: nearly all actives have a fitted effect of over 65% in size; further: potency means the concentration at half of the fitted maximal effect;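 on activity change, negative = thiol reactive: thiol-reactive compounds lower the probe fluorescence signal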
How it was run: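 First, 4 uM MSTI in 2% DMSO/PBS pH 7.4 was dispensed; next, compounds were added; then plates sat 1 h at room temperature without light. Finally, emission at 598 nm was recorded.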

[5] = system: Nanoluciferase (engineered Oplophorus gracilirostris luciferase); assay: Primary Nanoluciferase (NLuc) qHTS assay for identification of artifact compounds. (AID 1845222); details: NLuc-conditioned medium, Nano-Glo luminescence, 5 min; series mostly up to 54.1 µM
How it was run: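 Diluted conditioned medium from NLuc-expressing S16 cells treated with compounds for 15 min at room temperature, then Nano-Glo substrate added; luminescence read after 5 min. Percent inhibition versus no-enzyme and DMSO controls fitted to 4-parameter Hill equation.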

[6] = Primary redox qHTS assay for identification of artifact compounds. (AID 1845223); details: Amplex Red/HRP redox cycling with DTT, fluorescence; series mostly up to 53.8 µM
How it was run: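 Redox-cycling detection via DTT (250 uM final) oxidation coupled to Amplex Red (25 uM)/HRP (250 mU/mL) in HBSS. 15 min preincubation plus 30 min after DTT, room temperature. Ex/Em 525/598 nm; 4-parameter Hill fit against DMSO and 10 uM DA3003.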

Glutathione peroxidase 1 (Homo sapiens), sequence (P07203 whole entry, looked up): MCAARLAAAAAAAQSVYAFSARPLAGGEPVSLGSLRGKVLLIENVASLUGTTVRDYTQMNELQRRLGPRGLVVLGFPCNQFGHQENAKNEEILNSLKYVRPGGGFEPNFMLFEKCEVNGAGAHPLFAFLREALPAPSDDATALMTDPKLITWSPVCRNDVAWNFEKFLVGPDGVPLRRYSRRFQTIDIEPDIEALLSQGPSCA
Phospholipid hydroperoxide glutathione peroxidase GPX4 (Homo sapiens), sequence (P36969 whole entry, looked up): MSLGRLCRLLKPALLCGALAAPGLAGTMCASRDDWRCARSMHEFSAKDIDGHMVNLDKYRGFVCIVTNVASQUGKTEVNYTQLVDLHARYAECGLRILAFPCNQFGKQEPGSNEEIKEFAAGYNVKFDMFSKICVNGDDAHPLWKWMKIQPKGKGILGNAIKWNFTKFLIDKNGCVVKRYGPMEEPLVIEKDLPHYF

Structure (SMILES)	Potency [1]	Potency [2]	Potency [3]	Potency [4]	Potency [5]	Potency [6]	activity change, negative = inhibition [3]	activity change, negative = thiol reactive [4]	activity, negative = inhibition [5]	redox activity (% of DA3003) [6]
NCc1ccc(Nc2ncc(F)c(Nc3ccccc3)n2)cc1	inactive	inactive	inactive	inactive	inactive	inactive	–	–	–	–
C=C[C@@]12COC(=O)C(=C)C1[C@@H](O)[C@H](C(=C)C(=O)OC)[C@@H](OC(=O)C(=C)CO)C2 (stereo partly drawn)	inactive	inactive	inactive	11.6 µM (active)	inactive	inactive	–	–	–	–
C[C@@H]1C[C@H]2O[C@@H]2/C=C\C=C\C(=O)Cc2c(Cl)c(O)cc(O)c2C(=O)O1	inactive	inactive	–	–	–	–	-8.64% [at 11.6 µM]	-4.56% [at 11.5 µM]	-2.67% [at 11.6 µM]	4.19% [at 11.5 µM]
CC1=CC(=O)C2(OC3OC(C)C(O)C(OC(=O)/C=C/c4ccccc4)C3O)C=COC(OC3OC(CO)C(O)C(O)C3O)C12 (stereo not drawn)	inactive	inactive	inactive	1.41 µM (active)	inactive	inactive	–	–	–	–
CC(=O)N[C@@H](C(=O)O[C@H]1CCC(C)(C)[C@@H]2CCC3=C(COC3=O)[C@@]12C)C(C)C	inactive	inactive	inactive	inactive	inactive	inactive	–	–	–	–
CC/C=C\CCO[C@@H]1O[C@H](CO)[C@@H](O)[C@H](O)[C@H]1O	inactive	inactive	inactive	5.97 µM (active)	inactive	inactive	–	–	–	–
NC(=O)c1csc(C2OC(CO)C(O)C2O)n1 (stereo not drawn)	inactive	inactive	inactive	inactive	inactive	inactive	–	–	–	–
Cc1cccc(-c2[nH]c(Cc3cccc(C(N)=O)c3)nc2-c2ccc3nccnc3c2)n1	inactive	inactive	inactive	inactive	inactive	inactive	–	–	–	–
C=C(C)C(=O)OC1C(OC(C)=O)/C(C=O)=C\CC/C(CO)=C/C2OC(=O)C(=C)C21 (stereo not drawn)	inactive	inactive	inactive	inactive	inactive	inactive	–	–	–	–
Nc1ncnc2c([C@@H]3N[C@H](CO)[C@@H](O)[C@H]3O)c[nH]c12	inactive	inactive	inactive	inactive	inactive	inactive	–	–	–	–
O=C(Nc1ccc(-c2ccncc2)cc1)N[C@H](CO)c1ccccc1	inactive	inactive	inactive	inactive	inactive	inactive	–	–	–	–
O=C(c1ccccc1)c1ccc2nc(NC(=O)c3csc(C4CCN(c5ncnc6ccsc56)CC4)n3)[nH]c2c1	inactive	inactive	inactive	inactive	inactive	inactive	–	–	–	–
COC(=O)C1=CO[C@@H](O[C@@H]2O[C@H](CO)[C@@H](O)[C@H](O)[C@H]2O)[C@@H]2[C@@](C)(O)[C@@H](OC(=O)/C=C/c3ccc(O)cc3)C[C@]12O	inactive	inactive	inactive	3.27 µM (active)	inactive	inactive	–	–	–	–
CC(=O)O[C@@H]1c2c3c(cc(O)c2C(=O)O[C@@H]1C)O[C@@]1(C)[C@@H](O)C[C@H]2C(C)(C)C(=O)C=C[C@]2(C)[C@@H]1C3	inactive	inactive	inactive	inactive	inactive	inactive	–	–	–	–
CC1(C)CC[C@]2(CO[C@@H]3O[C@H](CO)[C@@H](O)[C@H](O)[C@H]3O)[C@@H](O)C[C@]3(C)C(=CCC4[C@@]5(C)CC[C@H](O[C@@H]6O[C@H](CO[C@@H]7O[C@H](CO[C@@H]8OC[C@@H](O)[C@H](O)[C@H]8O)[C@@H](O)[C@H](O)[C@H]7O)[C@@H](O)[C@H](O)[C@H]6O)C(C)(C)C5CC[C@]43C)[C@@H]2C1 (stereo partly drawn)	inactive	inactive	–	–	–	–	-4.11% [at 11.6 µM]	75.4% [at 11.5 µM]	0.495% [at 11.6 µM]	13.8% [at 11.5 µM]
Cc1[nH]c2ccccc2c1C1=C(NCCc2ccc(F)cc2)C(=O)N(C)C1=O	inactive	inactive	inactive	1.5 µM (active)	inactive	inactive	–	–	–	–
CC(=O)O[C@H]1C[C@@]2(C)[C@@H](CC[C@H]3[C@@]4(C)C=CC(=O)[C@@H](C)[C@@H]4[C@H](O)C(=O)[C@@]32C)/C1=C(/CCC=C(C)C)C(=O)O	inactive	inactive	inactive	inactive	inactive	inactive	–	–	–	–
CCc1cccc(CC)c1NC(=O)c1nn(C)c2c1CCc1cnc(Nc3ccc(C(=O)NC4CCN(C)CC4)cc3OC(F)(F)F)nc1-2	inactive	inactive	inactive	inactive	inactive	inactive	–	–	–	–
CC12CCC3c4ccc(OC5OC(C(=O)O)C(O)C(O)C5O)cc4CCC3C1CCC2O (stereo not drawn)	inactive	inactive	inactive	inactive	inactive	inactive	–	–	–	–

Structure (SMILES)	Potency [1]	Potency [2]	Potency [3]	Potency [4]	Potency [5]	Potency [6]	activity change, negative = inhibition [3]	activity change, negative = thiol reactive [4]	activity, negative = inhibition [5]	redox activity (% of DA3003) [6]
CC1(C)CC2C(C1)C(C)(O)C13CC1(COC3=O)C2O (stereo not drawn)	inactive	inactive	inactive	inactive	inactive	inactive	–	–	–	–
COc1ccc(CCC(=O)c2c(O)cc(O)cc2O[C@@H]2O[C@H](CO)[C@@H](O)[C@H](O)[C@H]2O)cc1	inactive	inactive	inactive	10.3 µM (active)	inactive	inactive	–	–	–	–
O=C(O)C(O[C@@H]1O[C@H](CO[C@@H]2O[C@H](CO)[C@@H](O)[C@H](O)[C@H]2O)[C@@H](O)[C@H](O)[C@H]1O)c1ccccc1 (stereo partly drawn)	inactive	inactive	inactive	inactive	inactive	inactive	–	–	–	–
COc1cc(C(=O)OC[C@@]2(O)CO[C@@H](O[C@H]3[C@H](Oc4ccc(C(=O)O)cc4OC)O[C@H](CO)[C@@H](O)[C@@H]3O)[C@@H]2O)ccc1O	inactive	inactive	inactive	inactive	inactive	inactive	–	–	–	–
CN1CCC(Nc2nc(Nc3ccc(Oc4ccccc4)cc3)c3c(=O)[nH]cc(Br)c3n2)CC1	inactive	inactive	inactive	inactive	inactive	inactive	–	–	–	–
CCCCOC(=O)NC(=O)C1c2ccccc2Oc2ccccc21	inactive	inactive	inactive	inactive	inactive	inactive	–	–	–	–
CC1=CC(=O)C2C(C)(C)CCC[C@]2(C)[C@H]1CO (stereo partly drawn)	inactive	inactive	inactive	inactive	inactive	inactive	–	–	–	–
COC(=O)[C@H](O)[C@H]1C(C)(C)[C@H](OC(=O)C(C)C)[C@@]2(O)C(=O)[C@]1(C)C1CC[C@]3(C)C(CC(=O)O[C@H]3c3ccoc3)[C@]13O[C@@H]32 (stereo partly drawn)	inactive	inactive	inactive	inactive	inactive	inactive	–	–	–	–
CN(C)c1nc(NC2CCC(NCCc3ccc(Br)cc3OC(F)(F)F)CC2)nc2ccccc12 (stereo not drawn)	inactive	inactive	inactive	inactive	inactive	inactive	–	–	–	–
C[C@@H]1O[C@@H](OC[C@H]2O[C@@H](OC(CCCCc3ccc(O)cc3)CCc3ccc(O)cc3)[C@H](O)[C@@H](O)[C@@H]2O)[C@H](O)[C@H](O)[C@H]1O (stereo partly drawn)	inactive	inactive	inactive	7.93 µM (active)	inactive	inactive	–	–	–	–
C[C@H]1CC[C@@]2(OC1)O[C@H]1CC3C4CC[C@H]5C[C@@H](O)[C@H](O)C[C@]5(C)C4=CC(=O)[C@]3(C)[C@H]1[C@@H]2C (stereo partly drawn)	inactive	inactive	inactive	inactive	inactive	inactive	–	–	–	–
C[C@@H]1O[C@@H](O[C@@H]2[C@@H](O)[C@H](O[C@H]3CC[C@@]4(C)C(CC[C@]5(C)C4CC=C4[C@@H]6CC(C)(C)CC[C@]6(C(=O)O[C@@H]6O[C@H](CO)[C@@H](O)[C@H](O)[C@H]6O)CC[C@]45C)C3(C)C)O[C@H](C(=O)O)[C@H]2O)[C@H](O)[C@H](O)[C@H]1O (stereo partly drawn)	inactive	inactive	–	–	–	–	0.705% [at 11.6 µM]	312% [at 11.5 µM]	2.86% [at 11.6 µM]	12.9% [at 11.5 µM]
C=C(F)c1sc(CNCCCNc2cc(=O)c3ccccc3[nH]2)c(C)c1Br	inactive	inactive	inactive	inactive	inactive	inactive	–	–	–	–
C=C(CCC1=C(C)[C@H]2[C@H](CC3[C@@H]4CC=C5C[C@@H](O)C[C@@H](O)[C@]5(C)C4[C@H](O)C[C@@]32C)O1)CO[C@@H]1O[C@H](CO)[C@@H](O)[C@H](O)[C@H]1O (stereo partly drawn)	inactive	inactive	inactive	inactive	inactive	inactive	–	–	–	–
C/C(=C\C=C\C(C)C1CCC2(C)C3CCC4C(C)(C)C(=O)CCC45CC35CCC12C)C(=O)O (stereo not drawn)	inactive	inactive	inactive	inactive	inactive	inactive	–	–	–	–
CC(C)C[C@H](CC(=O)NO)C(=O)N[C@@H](Cc1ccc2ccccc2c1)C(=O)N[C@@H](C)C(=O)NCCN	inactive	inactive	inactive	inactive	inactive	inactive	–	–	–	–
CC1(C)CCCC2(C)C1CC(=O)C13CC(CCC12)C(O)(CO)C3 (stereo not drawn)	inactive	inactive	inactive	inactive	inactive	inactive	–	–	–	–
Cc1ccc(C(=O)Nc2noc3ccccc23)cc1	inactive	inactive	0.0849 µM (active)	inactive	inactive	inactive	–	–	–	–
CC1(C)CCCC2(C)C(C(=O)O)=CCC12 (stereo not drawn)	inactive	inactive	inactive	inactive	inactive	inactive	–	–	–	–
